Compound activity: PubChem, National Center for Advancing Translational Sciences (NCATS)
The list is not random: actives were taken first. Their share in the collection is about 3.8%.
ATXN2 expr inh: inhibitors of ATXN2 expression. HEK-293 ATXN2-luciferase reporter, luminescence, 24 h. Potency, µM (highest dose often 57 µM), actives largely listed as inhibitors. 0.72% of 360,000 active. AID 1745845; also: nearly all actives have a fitted effect of over 55% in size
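qHTS (up to 57 uM final) was run with 24 h compound exposure of reporter cells at 37 °C. Each well was multiplexed: SteadyGlo luminescence measured ATXN2-luciferase expression after a fluorogenic Gly-Phe-AFC viability readout (25 uM final).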
ATXN viability: reduces viability in counter-screen for ATXN expression inhibitors | AID 651635 | S2 cells (HEK-293 line with an ATXN2-luciferase reporter) viability, CellTiter-Fluor protease fluorescence, 24 h | Potency, µM (highest dose often 56.7 µM), actives largely listed as cytotoxic | 0.49% of 400,000 active; also: nearly all actives have a fitted effect of over 40% in size
HepG2 tox: counter-screen for TGF-b inhibitors: cytotoxicity in HepG2 cells; HepG2 CAGA-GFP viability, ATP luminescence, 18 h; Potency, µM (series often up to 46.1 µM), hits mostly cytotoxic; 0.76% of 410,000 active
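CellTiter-Glo luminescence gave cytotoxicity after 18 hours at 37 degrees C. The cells were HepG2 CAGA-GFP in 1% FBS DMEM, stimulated with 500 pg/mL TGF-beta after compound addition. %Activity was normalised to no-cell wells (complete cell-killing) and DMSO (no toxicity), and curves were fitted and classified.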
HT1080 IDH1KD tx: toxicity to HT-1080 IDH1 knockdown cells (counter line); 2% of 360,000 active; Potency, µM (titrated, usually from 46.1 µM), hits mostly cytotoxic; HT-1080 IDH1 knockdown viability, ATP luminescence, 48 h; AID 686971
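After a 2 h attachment period, IDH1KD HT-1080 cells took pin-transferred compound for 48 h at 37 °C; ATP-based luminescence after 10 min room-temperature reagent incubation reported viability.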
HT1080NT lethal: kills 2HG-producing HT-1080-NT fibrosarcoma cells | HT-1080-NT fibrosarcoma viability, CellTiter-Glo ATP luminescence, 48 h | Potency, µM (titrated, usually from 46.1 µM), usual class: cytotoxic | 1.6% of 360,000 active;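 also: NT is the 2HG producing partner of a matched IDH1 knockdown line; nearly all actives have a fitted effect of over 55% in size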
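Fibrosarcoma NT cells, 750 per well in 5% FBS RPMI, were exposed to compound for 48 hours. Viability: CellTiter-Glo luminescence.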
TGFb SMAD3 inh: TGF-b pathway inhibition | Potency, µM (series often up to 46.1 µM), usual class: inhibitors | 1.2% of 410,000 active | HepG2 CAGA-GFP TGF-b/SMAD3 reporter, GFP fluorescence, 18 h; TGF-beta stimulated, 500 pg/mL final | AID 588855; also: nearly all actives have a fitted effect of over 65% in size
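TGF-beta reporter screen: HEPG2 CAGA-GFP, 1% FBS, 500 pg/mL TGF-beta final, 18 h; per-cell GFP summed per well; curves fitted and categorized by class.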
A number is an active result; i = inactive; ? = inconclusive; nt = not tested or not shown; ! = a repeat was not active; [ ] = remark or other dose. Calls follow the shape of the dose curve; as a rule, active = well fitted curve in the direction sought with a large enough effect; inconclusive = small, poorly fitted or top-dose-only effect, or another doubt; inactive = no such curve, though single readings can be large; an effect the other way counts as inactive or inconclusive.

SMILES	ATXN2 expr inh	ATXN viability	HepG2 tox	HT1080 IDH1KD tx	HT1080NT lethal	TGFb SMAD3 inh
CC(=O)Cc1nsc(NC(=O)c2ccc(-c3cc(C(F)(F)F)ccc3Cl)o2)n1	i	i	i	11µM	11µM	i
O=C(Nc1ccc(S(=O)(=O)Nc2ncccn2)cc1)c1cccc(Cl)c1	i	i	i	nt	nt	i
Clc1ccc(N=c2ssnc2Cl)cc1	i	?	i	i	i	14.1µM
Cc1ccc2[nH]c(=O)c(CN(CCCN(C)C)C(=S)NCCc3ccccc3)cc2c1	i	?	i	18µM	18µM	?
COc1c(C)cc(C(O)c2ncc(-c3ccc4ccccc4c3)[nH]2)cc1C (configuration not stated)	i	?	i	?	?	?
Cc1ccn2c(NCc3ccccc3)c(-c3cccc(SC4CCCCC4)c3)nc2c1	?	?	i	?	?	13µM
COc1ccc(N2CCc3c(C)nc4c(OC)cc(OC)cc4c32)cc1	i	i	i	23µM	?	i
Cc1oc2c(c1C(=O)c1ccc(Cl)cc1)C(=O)C(=O)c1ccccc1-2	5.62µM	7.08µM	i	i	i	i
O=C(CCCN1C(=O)c2cccc3cccc(c23)C1=O)NCc1cccnc1	i	i	i	i	i	i
CCOC(=O)c1sc(NC(=O)c2nc3nc(C)cc(C(F)F)n3n2)c(C(=O)OC(C)C)c1C	i	i	i	nt	nt	i
CCO[C@H]1OC(C(=O)NCc2nc3ccccc3[nH]2)=C[C@@H](C2CC2)[C@@H]1CCCO	i	?	i	2.06µM	?	i
Cc1c(NC=C(C#N)C#N)c(=O)n(-c2ccccc2)n1C	i	i	i	i	i	i
CS(=O)(=O)c1oc(-c2ccc(F)cc2)nc1S(=O)(=O)c1ccc(Cl)cc1	nt	nt	5µM	nt	nt	3.2µM
C[C@@H]1[C@H](c2ccccc2)OCCS(=O)(=O)N1Cc1cccc(Cl)c1	nt	nt	i	nt	nt	?
O=[N+]([O-])c1ccc(-c2cnc(SCc3ccccc3Cl)[nH]2)cc1	i	i	i	?	?	i
CC[n+]1c(C=C2C=C(C)OC(C)=C2)sc2ccccc21	11µM	?	i	?	?	i
N#CC1=C(N)NC(SCc2ccc(Cl)cc2)=C(C#N)C12CCCCC2	i	i	i	21µM	?	?
COc1ccccc1CNC(=O)c1c(O)nc2cc(C)ccn2c1=O	i	i	i	nt	nt	i
CC(=O)N1c2ccc(S(=O)(=O)NCCC(=O)Nc3ccc(C)c(Cl)c3)cc2CC1C (configuration not stated)	i	i	i	i	i	?
CCCCOC(=O)c1ccc(-c2ccc(/C=N/NC(=S)NCC)o2)cc1	i	i	i	i	2.8µM	i
CCN(CC)c1ccc(N=Nc2ccc(S(=O)(=O)N(C)C)cc2)c(S(=O)(=O)NCC[n+]2ccccc2)c1	nt	i	nt	nt	nt	nt
CCn1nc(C)c2c(-c3ccccc3)cc(=O)n(C(C)C(=O)NCc3ccccc3OC)c21 (configuration not stated)	?	?	i	nt	nt	20µM
FC(F)Sc1ccc(NC(=S)NC(c2ccccc2)c2ccccc2)cc1	nt	?	11µM	?	?	5.6µM
CC(O)(c1cccc(F)c1)c1nc(-c2cccc(F)c2)cs1 (configuration not stated)	i	i	i	?	?	7.9µM
CN1CCN(C(=O)/C=C/c2ccc([N+](=O)[O-])o2)CC1	nt	nt	i	21µM	?	11µM
SMILES	ATXN2 expr inh	ATXN viability	HepG2 tox	HT1080 IDH1KD tx	HT1080NT lethal	TGFb SMAD3 inh
O=S1(=O)c2ccc(Br)cc2N2CCC[C@@H]2CN1Cc1ccccc1	i	?	i	3.7µM	?	?
Cc1ccc(NC(=O)C2CCC(CNS(=O)(=O)c3ccc4c(c3)CCCC(=O)N4)CC2)cc1F (configuration not stated)	i	i	i	nt	nt	i
O=C(c1cccc([N+](=O)[O-])c1)N1CCN(c2cccc(Cl)c2)CC1	i	i	i	?	?	i
CCn1ncc(/C=N\NC(=O)c2csc3ccccc23)c1C	i	i	i	5.2µM	?	i
CCOc1cc(/C=N/Nc2cc(C)nc(-n3nc(C)cc3C)n2)ccc1O	1.26µM	?	i	5.8µM	5.8µM	?
Cc1noc(C)c1COC(=O)c1cccc(S(=O)(=O)N2CCCCCC2)c1	i	i	i	20.6µM	i	i
CCCCC[C@H](C)N1C[C@H](COCc2ccccc2)Oc2cc(N3CC[C@H](N(C)C)C3)ccc2S1(=O)=O	?	nt	nt	21µM	?	nt
C=CCN1[C@@H](C(C)C)COCCS1(=O)=O	nt	nt	i	nt	nt	i
CC(C)c1ccc(NC(=O)c2cccn2-c2nnc(N3CCCCC3)s2)cc1	nt	nt	i	nt	nt	?
CCN(CC)C(=O)c1sc2c(c1C)c(=O)n(-c1ccc(C)c(C)c1)c(=O)n2Cc1cc(=O)n2ccccc2n1	i	i	i	nt	nt	i
CCOC(=O)c1cccc(NC(=O)C2CCN(c3nnc(C)c4c(C)n(-c5ccccc5)nc34)CC2)c1	i	i	i	nt	nt	?
COc1ccc(-c2cc(C(=O)NCC(c3ccccc3)N(C)C)c3ccccc3n2)cc1OC (configuration not stated)	i	?	i	?	?	i
COc1ccc(OC(=O)N(CC(=O)O)Cc2ccc(OCCc3nc(-c4ccccc4)oc3C)cc2)cc1	i	i	nt	nt	nt	nt
CNC(=O)C1CCC(Cn2c(=O)c3sccc3n(CC(=O)NCc3cccc(OC)c3)c2=O)CC1 (configuration not stated)	i	i	i	nt	nt	i
O=C1C2C3C=CC(CC3)C2C(=O)N1/N=C/c1c[nH]c2ccccc12 (configuration not stated)	i	?	i	i	i	i
Cc1cc(C)c(OCC(=O)N(Cc2cccc(F)c2)Cc2ccco2)c(C)c1	nt	nt	11.2µM	nt	nt	i
COc1ccc(OC)c(-c2cc(Cl)c3c(c2)CC(CNC(=O)/C=C/c2ccccn2)O3)c1 (configuration not stated)	nt	i	nt	nt	nt	nt
CCCCc1c(-c2cccc(OC)c2)ncn1CCc1ccccc1OC	22µM	nt	nt	26µM	21µM	nt
